Laboratory results: paper PMC9911399, “Two distinct binding modes provide the RNA-binding protein RbFox with extraordinary sequence specificity”
Changes are numbered by the printed parent chain; changes in the protein carry UniProt numbers. The full ranking holds about 16,000 sequences; the median of “ka relative to ugcaugu” is about 0.096, and the highest 2% start at about 0.35. The list comes from a sample in which the highest values are over-represented; it also holds similar and randomly drawn sequences.

T1: RBFOX1 RRM RbFoxmut (Fox-RRM*) (Homo sapiens, UniProt Q9NWB1 109-208, R118D;E147R;N151S;E152T)
T1 sequence: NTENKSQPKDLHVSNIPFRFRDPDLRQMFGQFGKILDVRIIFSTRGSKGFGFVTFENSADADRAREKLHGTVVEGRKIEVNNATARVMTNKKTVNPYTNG

B1: AACCGUG (DNA:RNA)
RNA: GGGAGACCGGAAUUCAGAUUGUCCAACCGUGUUAAAUCCCGUCGUAGCCACCA
DNA 1: CAATCTGAATTCCGGTCTCCC
DNA 2: TGGTGGCTACGACGGGATT
B2: GGCUGGA (DNA:RNA)
RNA: B1 RNA with A25G, A26G, C28U, U30G, G31A
DNA 1: CAATCTGAATTCCGGTCTCCC
DNA 2: TGGTGGCTACGACGGGATT
B3: CUCCGAA (DNA:RNA)
RNA: B1 RNA with A25C, A26U, U30A, G31A
DNA 1: CAATCTGAATTCCGGTCTCCC
DNA 2: TGGTGGCTACGACGGGATT
B4: UGCUACC (DNA:RNA)
RNA: B1 RNA with A25U, A26G, C28U, G29A, U30C, G31C
DNA 1: CAATCTGAATTCCGGTCTCCC
DNA 2: TGGTGGCTACGACGGGATT
B5: AAAUGCG (DNA:RNA)
RNA: B1 RNA with C27A, C28U, U30C
DNA 1: CAATCTGAATTCCGGTCTCCC
DNA 2: TGGTGGCTACGACGGGATT
B6: UGACUUC (DNA:RNA)
RNA: B1 RNA with A25U, A26G, C27A, G29U, G31C
DNA 1: CAATCTGAATTCCGGTCTCCC
DNA 2: TGGTGGCTACGACGGGATT
B7: UCAUAAU (DNA:RNA)
RNA: GGGAGACCGGAAUUCAGAUUGUCCUCAUAAUUUAAAUCCCGUCGUAGCCACCA
DNA 1: CAATCTGAATTCCGGTCTCCC
DNA 2: TGGTGGCTACGACGGGATT
B8: AUCCACG (DNA:RNA)
RNA: B1 RNA with A26U, G29A, U30C
DNA 1: CAATCTGAATTCCGGTCTCCC
DNA 2: TGGTGGCTACGACGGGATT
B9: UUGCACC (DNA:RNA)
RNA: B7 RNA with C26U, A27G, U28C, A30C, U31C
DNA 1: CAATCTGAATTCCGGTCTCCC
DNA 2: TGGTGGCTACGACGGGATT
B10: UUGCCCG (DNA:RNA)
RNA: B1 RNA with A25U, A26U, C27G, G29C, U30C
DNA 1: CAATCTGAATTCCGGTCTCCC
DNA 2: TGGTGGCTACGACGGGATT
B11: AUGCACC (DNA:RNA)
RNA: B1 RNA with A26U, C27G, G29A, U30C, G31C
DNA 1: CAATCTGAATTCCGGTCTCCC
DNA 2: TGGTGGCTACGACGGGATT
B12: GUGCACC (DNA:RNA)
RNA: B1 RNA with A25G, A26U, C27G, G29A, U30C, G31C
DNA 1: CAATCTGAATTCCGGTCTCCC
DNA 2: TGGTGGCTACGACGGGATT
B13: UUGCACG (DNA:RNA)
RNA: B1 RNA with A25U, A26U, C27G, G29A, U30C
DNA 1: CAATCTGAATTCCGGTCTCCC
DNA 2: TGGTGGCTACGACGGGATT
B14: AUGCACG (DNA:RNA)
RNA: B1 RNA with A26U, C27G, G29A, U30C
DNA 1: CAATCTGAATTCCGGTCTCCC
DNA 2: TGGTGGCTACGACGGGATT
B15: ACGUGCG (DNA:RNA)
RNA: B1 RNA with A26C, C27G, C28U, U30C
DNA 1: CAATCTGAATTCCGGTCTCCC
DNA 2: TGGTGGCTACGACGGGATT
B16: GUGCACG (DNA:RNA)
RNA: B1 RNA with A25G, A26U, C27G, G29A, U30C
DNA 1: CAATCTGAATTCCGGTCTCCC
DNA 2: TGGTGGCTACGACGGGATT
B17: GUGUCUU (DNA:RNA)
RNA: B7 RNA with U25G, C26U, A27G, A29C, A30U
DNA 1: CAATCTGAATTCCGGTCTCCC
DNA 2: TGGTGGCTACGACGGGATT
B18: UGAUGGG (DNA:RNA)
RNA: B7 RNA with C26G, A29G, A30G, U31G
DNA 1: CAATCTGAATTCCGGTCTCCC
DNA 2: TGGTGGCTACGACGGGATT
B19: GGUGGAC (DNA:RNA)
RNA: B1 RNA with A25G, A26G, C27U, C28G, U30A, G31C
DNA 1: CAATCTGAATTCCGGTCTCCC
DNA 2: TGGTGGCTACGACGGGATT
B20: CGCAACA (DNA:RNA)
RNA: B1 RNA with A25C, A26G, C28A, G29A, U30C, G31A
DNA 1: CAATCTGAATTCCGGTCTCCC
DNA 2: TGGTGGCTACGACGGGATT
B21: GCACAGC (DNA:RNA)
RNA: B7 RNA with U25G, U28C, A30G, U31C
DNA 1: CAATCTGAATTCCGGTCTCCC
DNA 2: TGGTGGCTACGACGGGATT
B22: GCGAUGU (DNA:RNA)
RNA: B7 RNA with U25G, A27G, U28A, A29U, A30G
DNA 1: CAATCTGAATTCCGGTCTCCC
DNA 2: TGGTGGCTACGACGGGATT
B23: CUCAAAA (DNA:RNA)
RNA: B7 RNA with U25C, C26U, A27C, U28A, U31A
DNA 1: CAATCTGAATTCCGGTCTCCC
DNA 2: TGGTGGCTACGACGGGATT
B24: UCGUUUG (DNA:RNA)
RNA: B7 RNA with A27G, A29U, A30U, U31G
DNA 1: CAATCTGAATTCCGGTCTCCC
DNA 2: TGGTGGCTACGACGGGATT
B25: UCGUCGU (DNA:RNA)
RNA: B7 RNA with A27G, A29C, A30G
DNA 1: CAATCTGAATTCCGGTCTCCC
DNA 2: TGGTGGCTACGACGGGATT
B26: UUGUUUG (DNA:RNA)
RNA: B1 RNA with A25U, A26U, C27G, C28U, G29U
DNA 1: CAATCTGAATTCCGGTCTCCC
DNA 2: TGGTGGCTACGACGGGATT
B27: UCGUUUU (DNA:RNA)
RNA: B7 RNA with A27G, A29U, A30U
DNA 1: CAATCTGAATTCCGGTCTCCC
DNA 2: TGGTGGCTACGACGGGATT
B28: GUGUGUG (DNA:RNA)
RNA: B1 RNA with A25G, A26U, C27G, C28U
DNA 1: CAATCTGAATTCCGGTCTCCC
DNA 2: TGGTGGCTACGACGGGATT
B29: GUCCGUG (DNA:RNA)
RNA: B1 RNA with A25G, A26U
DNA 1: CAATCTGAATTCCGGTCTCCC
DNA 2: TGGTGGCTACGACGGGATT
B30: GUACGUG (DNA:RNA)
RNA: B1 RNA with A25G, A26U, C27A
DNA 1: CAATCTGAATTCCGGTCTCCC
DNA 2: TGGTGGCTACGACGGGATT
B31: UUGUACG (DNA:RNA)
RNA: B7 RNA with C26U, A27G, A30C, U31G
DNA 1: CAATCTGAATTCCGGTCTCCC
DNA 2: TGGTGGCTACGACGGGATT
B32: UUGUCGU (DNA:RNA)
RNA: B7 RNA with C26U, A27G, A29C, A30G
DNA 1: CAATCTGAATTCCGGTCTCCC
DNA 2: TGGTGGCTACGACGGGATT
B33: UUGUUGU (DNA:RNA)
RNA: B7 RNA with C26U, A27G, A29U, A30G
DNA 1: CAATCTGAATTCCGGTCTCCC
DNA 2: TGGTGGCTACGACGGGATT
B34: GUGUACG (DNA:RNA)
RNA: B7 RNA with U25G, C26U, A27G, A30C, U31G
DNA 1: CAATCTGAATTCCGGTCTCCC
DNA 2: TGGTGGCTACGACGGGATT
B35: GUGUCCC (DNA:RNA)
RNA: B7 RNA with U25G, C26U, A27G, A29C, A30C, U31C
DNA 1: CAATCTGAATTCCGGTCTCCC
DNA 2: TGGTGGCTACGACGGGATT

Each binder was assayed against T1, RBFOX1 RRM RbFoxmut (Fox-RRM*) (assay: EMSA; HiTS-Eq, 1 nM pool, 10 min; buffer printed only for the single-RNA assays: 10 mM Tris pH 7.5, 150 mM NaCl, 3.4 mM EDTA, 0.001% NP-40, 30 C). Details: tags: His6 N-terminal (pET28a); label: 5' 32P.
Outline: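 Purified RbFox RRM, wild type or mutant, was incubated for 10 min in 50 µL with 1 nM of a 5′-radiolabelled RNA pool carrying 7 randomized nucleotides, whose flanks were annealed to DNA oligonucleotides, over a series of increasing protein concentrations. Unbound RNA was resolved on 8% native PAGE, cut out, reverse-transcribed, barcoded by PCR and sequenced on an Illumina HiSeq 2500. Relative association constants were derived from changes in read counts for each RNA species versus the control reaction and normalised to the cognate motif.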

Row | Binder | binding signal
1 | B1 | 0.109 KA relative to UGCAUGU
2 | B2 | 0.0732 KA relative to UGCAUGU
3 | B3 | 0.104 KA relative to UGCAUGU
4 | B4 | 0.147 KA relative to UGCAUGU
5 | B5 | 0.104 KA relative to UGCAUGU
6 | B6 | 0.0822 KA relative to UGCAUGU
7 | B7 | 0.103 KA relative to UGCAUGU
8 | B8 | 0.135 KA relative to UGCAUGU
9 | B9 | 0.181 KA relative to UGCAUGU
10 | B10 | 0.178 KA relative to UGCAUGU
11 | B11 | 0.132 KA relative to UGCAUGU
12 | B12 | 0.167 KA relative to UGCAUGU
13 | B13 | 0.612 KA relative to UGCAUGU
14 | B14 | 0.551 KA relative to UGCAUGU
15 | B15 | 0.182 KA relative to UGCAUGU
16 | B16 | 0.66 KA relative to UGCAUGU
17 | B17 | 0.101 KA relative to UGCAUGU
18 | B18 | 0.0449 KA relative to UGCAUGU

Row | Binder | binding signal
19 | B19 | 0.0584 KA relative to UGCAUGU
20 | B20 | 0.102 KA relative to UGCAUGU
21 | B21 | 0.0832 KA relative to UGCAUGU
22 | B22 | 0.151 KA relative to UGCAUGU
23 | B23 | 0.0819 KA relative to UGCAUGU
24 | B24 | 0.396 KA relative to UGCAUGU
25 | B25 | 0.109 KA relative to UGCAUGU
26 | B26 | 0.709 KA relative to UGCAUGU
27 | B27 | 0.0973 KA relative to UGCAUGU
28 | B28 | 0.532 KA relative to UGCAUGU
29 | B29 | 0.146 KA relative to UGCAUGU
30 | B30 | 0.188 KA relative to UGCAUGU
31 | B31 | 0.261 KA relative to UGCAUGU
32 | B32 | 0.132 KA relative to UGCAUGU
33 | B33 | 0.21 KA relative to UGCAUGU
34 | B34 | 0.441 KA relative to UGCAUGU
35 | B35 | 0.101 KA relative to UGCAUGU
